{"source": "PubChem BioAssay (NCATS)", "note": "“And” between values parts separate entries of the source, which are not always exact repeats. Identical values can stand only once. Records with an inconclusive call do not appear. Unmarked numbers belong to inactive results. The source made the active and inactive calls. Calls come from the whole dose curve; as a rule, active = well fitted inhibition curve with a large enough effect; inconclusive = small, poorly fitted or top-dose-only effect; inactive = flat fitted curve, though single readings scatter. % is set by controls: 0 for no effect and ±100 for the full control effect; potency is the fitted concentration of half-maximal effect.", "data": [{"system": "NIH3T3", "experiment": "Cytotoxic Profiling of Annotated Libraries Using Quantitative High-Throughput Screening (AID 1296008); note: nearly all actives have a fitted effect of over 60% in size", "conditions": "Five cell lines viability, CellTiter-Glo ATP luminescence, 48-72 h; max response: stronger effect = lower value", "source_text": "Cell-based phenotypic screening is a commonly used approach to discover biological pathways, novel drug targets, chemical probes and high-quality hit-to-lead molecules. Many hits identified from high-throughput screening campaign are ruled out through a series of follow-up potency, selectivity/specificity, and cytotoxicity assays. Prioritization of molecules with little or no cytotoxicity for a more in-depth downstream evaluation influence the future direction of projects, so cytotoxicity profiling of the screening libraries at early stage is essential for increasing the likelihood of candidate success. […] For the annotated library, we also examined the primary targets and mechanistic pathways regularly associated with cell death. To our knowledge, this is the first study to use high-throughput screening to profile large libraries for cytotoxicity assessment in both normal and cancer cell lines. In summary, the results generated here constitutes a valuable resource for the scientific community and provides insight on identifying cytotoxic compounds with particular mechanisms of action, and prioritizing compounds with suitable cytotoxicity profile for further evaluation.\nA pintool (Kalypsys) was used to transfer 23 nL of compound solution to the 1536-well assay plates. After 48 or 72 hr incubation at 37 degree Celsius, 5% CO2 and 95% humidity, 2.5 uL of CellTiter-Glo (Promega) was dispensed into each well using a dispenser (Aspect Automation, St. Paul, MN) with solenoid valves (Lee Valves, Westbrook CT). Plates were left at room temperature for 10 min before imaging the ATP-coupled luminescence using a ViewLux microplate imager (PerkinElmer, Waltham, MA).", "values": [{"smiles": "CN(C)C1CCN(C(=O)c2ccc(NC(=O)Nc3nc(N4CCOCC4)nc(N4CCOCC4)n3)cc2)CC1", "Potency": "0.0935 µM (active)"}, {"smiles": "Cc1ccc(/C=N/NC(=O)c2ccccc2Oc2ccccc2)o1", "max response": "-19%"}, {"smiles": "Cc1ccn(-c2ccc(-c3ncco3)cc2)c(=O)c1-c1ccc2nc(N)ncc2c1", "Potency": "16.6 µM (active) and 6.51 µM (active)"}, {"smiles": "O=C(O)c1cc(O)c2c(c1)C(=O)c1cccc(O)c1C2=O", "max response": "0.522%"}, {"smiles": "O=C1NC(=O)C(=Cc2ccc3c(c2)OC(F)(F)O3)S1", "max response": "-19.2%"}, {"smiles": "CCN(CC)CCOC(=O)c1ccc(N)cc1", "max response": "-2.46%"}, {"smiles": "COc1ccccc1N1CCN(CCCNc2cc(=O)n(C)c(=O)n2C)CC1", "outcome": "inactive"}, {"smiles": "CC(=Cc1ccccc1)C=C1SC(=S)N(CC(=O)O)C1=O", "outcome": "inactive"}, {"smiles": "Cc1ccc(Nc2cc(-c3cccc(N4C(=O)c5ccccc5C4=O)c3)ncn2)cc1NS(C)(=O)=O", "max response": "-7.13%", "outcome": "inactive"}, {"smiles": "Clc1ccc(Cn2c(CN3CCCC3)nc3ccccc32)cc1", "max response": "3.2% and 1.49%"}, {"smiles": "CCC(=O)O[C@]1(C(=O)CO)CC[C@H]2[C@@H]3CCC4=CC(=O)CC[C@]4(C)[C@@H]3CC[C@@]21C", "outcome": "inactive"}, {"smiles": "NC(=O)c1cnc(-c2ccc(C3(N)CCC3)cc2)c(-c2ccccc2)c1", "max response": "4.42%"}, {"smiles": "CCn1c(C(=O)N(C2CC2)C2CC2)cc2c3c(ncn3C)c(Nc3cc(C)n(C)n3)nc21", "Potency": "23.5 µM (active)"}, {"smiles": "Cc1ccc(C(=O)Nc2cccc(C(F)(F)F)c2)cc1Nc1nc(-c2cccnc2)nc2c1cnn2C", "Potency": "9.35 µM (active)"}, {"smiles": "COc1cc2c(cc1OC)CN(CCc1ccc(NC(=O)c3cc(OC)c(OC)cc3NC(=O)c3cnc4ccccc4c3)cc1)CC2", "max response": "-16.8%"}, {"smiles": "CC[C@]1(O)C[C@@H]2CN(CCc3c([nH]c4ccccc34)[C@@](C(=O)OC)(c3cc4c(cc3OC)N(C=O)[C@@H]3C45CCN4CC=C[C@](CC)([C@H]45)[C@@H](OC(C)=O)[C@]3(O)C(=O)OC)C2)C1", "note": "(stereo not given in full)", "max response": "-0.0535%"}, {"smiles": "O=C(CCN1CCN(C(=O)OCc2cc(Cl)cc(Cl)c2)CC1)c1ccc2[nH]c(=O)oc2c1", "max response": "1.12% and -60.6%"}, {"smiles": "Nc1ncnc2c1ncn2[C@@H]1O[C@@H](CO)[C@H](O)[C@H]1O", "max response": "-24.9%"}, {"smiles": "Cc1[nH]c(C=C2C(=O)Nc3ccc(S(=O)(=O)Cc4c(Cl)cccc4Cl)cc32)c(C)c1C(=O)N1CCC[C@H]1CN1CCCC1", "max response": "-20.1%"}, {"smiles": "COc1ncc(-c2ccc3nccc(-c4ccnnc4)c3c2)cc1NS(=O)(=O)c1ccc(F)cc1F", "Potency": "0.0037 µM (active)"}, {"smiles": "CCN(CC)C(=O)c1ccc(O)c(OC)c1", "max response": "-4.21%"}, {"smiles": "CC(C)(C)OC(=O)N[C@H]1CCCCCC=C[C@@H]2C[C@@]2(C(=O)NS(=O)(=O)C2CC2)NC(=O)[C@@H]2C[C@@H](OC(=O)N3Cc4cccc(F)c4C3)CN2C1=O", "max response": "-0.939%"}, {"smiles": "Cc1ccc([C@@H]2O[C@H](CO)[C@@H](O)[C@H](O)[C@@H]2O)cc1Cc1ccc(-c2ccc(F)cc2)s1", "outcome": "inactive"}, {"smiles": "CC=CC(=O)N(CC)c1ccccc1C", "max response": "3.96%"}, {"smiles": "CN(C)c1cc(NC(=O)CNC(C)(C)C)c(O)c2c1C[C@@H]1C[C@H]3[C@H](N(C)C)C(=O)C(C(N)=O)=C(O)[C@@]3(O)C(=O)C1=C2O", "max response": "-1.41%"}, {"smiles": "COc1cc2ncnc(-n3nc(-c4ccccn4)nc3N)c2cc1OC", "max response": "0.54% and -22.1%"}, {"smiles": "CCCCC1C(=O)N(c2ccccc2)N(c2ccccc2)C1=O", "max response": "-4.9%"}, {"smiles": "O=C1C(Cl)=C(NCCN2CCOCC2)C(=O)c2ncccc21", "Potency": "2.64 µM (active)"}, {"smiles": "CC=CCC=CCCC(=O)[C@H]1O[C@@H]1C(N)=O", "max response": "1.26%"}, {"smiles": "C[C@H](NC(=O)c1sccc1OCc1ccc(Cl)cc1)c1ccccc1", "max response": "-27.6%"}, {"smiles": "O=C(O)[C@H]1O[C@H](Oc2cc3oc(-c4ccccc4)cc(=O)c3c(O)c2O)[C@H](O)[C@@H](O)[C@H]1O", "max response": "-17.6%"}, {"smiles": "CCCCCNC(=O)N1CCC(CN(Cc2ccc(Cl)cc2)Cc2ccc([N+](=O)[O-])s2)C1", "note": "(stereo not given)", "max response": "-17.3%"}, {"smiles": "O=C(O)CCc1nc(-c2ccccc2)c(-c2ccccc2)o1", "outcome": "inactive", "max response": "3.82%"}, {"smiles": "C=C1C(=O)OC2C=C(C)CCC=C(C)CCC12", "note": "(stereo not given)", "max response": "0.3%"}, {"smiles": "CN(C)Cc1cccc(N=C(c2ccccc2)c2c(O)[nH]c3cc(C(=O)N(C)C)ccc23)c1", "Potency": "13.2 µM (active)"}, {"smiles": "CCn1cc(C(=O)O)c(=O)c2ccc(C)nc21", "max response": "-10.7% and -7.98%"}, {"smiles": "CN(C)CCC=C1c2ccccc2COc2ccc(CC(=O)O)cc21", "outcome": "inactive"}, {"smiles": "CC(=O)Nc1ccc([C@H](C)C(=O)Nc2ncc(C(C)C)s2)cc1", "Potency": "8.33 µM (active) and 9.2 µM (active)"}]}]}
